# High-throughput results as filed in PubChem.
# This excerpt belongs to a sample that is enriched for hits.
# FBPA Giardia inh = Giardia lamblia aldolase inhibition; A8B2U2; AID 2451; purified Giardia FBPA; Potency, µM (doses to about 59.6 µM), without a hit: top-dose activity, negative = inhibition, usual class: inhibitors; hit rate 0.71% among 290,000; further: potency means the concentration at half of the fitted maximal effect; on the % scale 0 is the no-effect control and ±100 the full control effect; nearly all actives have a fitted effect of over 55% in size
#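 40 nM FBPA preincubated 10 min at RT with compound (up to 57.5 uM final), then substrate plus GAPDH/TPI/NAD/arsenate coupling and diaphorase/resazurin added. Fluorescence read after 20 min at RT, 525/598 nm.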
# Shiga inhibitor = Shiga toxin inhibition; inhibition, % at 38.7 µM; hit rate 9.2% among 290,000; Vero cells, Shiga toxin protein synthesis inhibition reporter; in the data active means inhibition mostly above about 28%, no sharp cut-off; inactive means mostly below about 43%; further: 0% is about no effect
# LmPK inhibitor = blocks Leishmania mexicana pyruvate kinase activity; Q27686; purified LmPK, Kinase-Glo ATP luminescence, 1 h; Potency, µM (series often up to 57.5 µM), inactives show top-dose activity change, negative = inhibition, actives largely listed as inhibitors; hit rate 0.37% among 290,000; further: potency means the concentration at half of the fitted maximal effect; on the % scale 0 is the no-effect control and ±100 the full control effect
# Target sequence (Q27686 whole entry, looked up): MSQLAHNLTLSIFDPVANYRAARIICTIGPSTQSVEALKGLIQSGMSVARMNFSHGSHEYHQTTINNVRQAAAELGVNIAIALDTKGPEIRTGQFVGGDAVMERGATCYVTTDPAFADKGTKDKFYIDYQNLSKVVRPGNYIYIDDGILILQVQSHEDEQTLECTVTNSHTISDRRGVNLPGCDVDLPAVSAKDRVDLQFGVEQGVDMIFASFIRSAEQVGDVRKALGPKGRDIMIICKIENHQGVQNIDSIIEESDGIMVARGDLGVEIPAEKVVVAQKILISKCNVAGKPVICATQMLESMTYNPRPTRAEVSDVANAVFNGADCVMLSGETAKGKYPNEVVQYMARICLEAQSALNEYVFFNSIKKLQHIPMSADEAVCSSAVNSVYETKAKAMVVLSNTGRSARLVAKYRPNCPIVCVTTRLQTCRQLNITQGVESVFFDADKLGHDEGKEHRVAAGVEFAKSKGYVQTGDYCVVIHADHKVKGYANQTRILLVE
#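 qHTS format; LmPK 0.1 nM; substrates PEP 0.5 mM and ADP 0.1 mM. One-hour room-temperature incubation, then coupled luciferase luminescence; 0.5 nM enzyme wells mark activation.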
# Tb PYK inh = blocks Trypanosoma brucei pyruvate kinase. Q57TT1. TbPYK enzyme, Kinase-Glo Plus ATP luminescence, 45 min. Potency, µM (top dose mostly 76.8 µM), for the others: at the top dose activity, negative = inhibition, most hits filed as inhibitors. hit rate 0.12% among 410,000. AID 624173; further: potency means the concentration at half of the fitted maximal effect; on the % scale 0 is the no-effect control and ±100 the full control effect; nearly all actives have a fitted effect of over 50% in size
#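 ADP (130 uM final) triggers the TbPYK reaction after compound addition; incubation is 45 min at room temperature. Kinase-Glo Plus is then added and luminescence imaged. Normalized data are fitted to concentration-effect curves.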
# RE007 growth inh = less growth of the S. pombe RE007 Vpr strain. S. pombe RE007 Vpr strain, BacTiter-Glo ATP luminescence, 24 h. Potency, µM (highest dose often 92.2 µM), inactives show at the top dose activity change, negative = less growth, hits mostly inhibitors. hit rate 0.21% among 360,000. AID 651644; active means well fitted falling curve with a large enough effect; inconclusive means small, poorly fitted or top-dose-only effect; inactive means no such curve, though single readings can be large or run the other way; further: potency means the concentration at half of the fitted maximal effect; on the % scale 0 is the no-effect control and ±100 the full control effect; nearly all actives have a fitted effect of over 50% in size
#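 Fission yeast RE007 carrying one integrated HIV-1 vpr copy, seeded at OD 0.01 in PMG+AL medium with 23 nL pinned compound. Grown 24 h at 30 degrees; viability read by BacTiter-Glo luminescence after 5 min.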
# Cycloheximide cs = counter-screen for Shiga toxin inhibitors: cycloheximide protein synthesis inhibition. cell reporter, cycloheximide protein synthesis inhibition counterscreen. max response, %. hit rate 12% among 300,000. AID 2314; in the data active means max response mostly above about 13%, no sharp cut-off; inactive means mostly below about 14%; further: read at 38.3 µM for the half of the compounds with a filed dose; 0% is about no effect
# Starred values were filed as active, the others as inactive; ? = inconclusive; · = no result shown; [ ] = dose if it differs, or a comment. Unless noted, the call rests on the fitted dose curve; in most records, active means well fitted curve in the direction sought with a large enough effect; inconclusive means small, poorly fitted or top-dose-only effect, or another doubt; inactive means no such curve, though single readings can be large; an effect the other way counts as inactive or inconclusive.
SMILES,FBPA Giardia inh,Shiga inhibitor,LmPK inhibitor,Tb PYK inh,RE007 growth inh,Cycloheximide cs
CC(C)NS(=O)(=O)c1ccc(NC(=O)Cc2ccsc2)cc1,5.5%,28.8,-7.5%,-0.6%,-11.4%,16.0
COc1ccccc1NC(=O)C1=C(C)Nc2nc(SCc3ccccc3Cl)nn2C1c1ccncc1 (stereo unspecified),·,·,·,-5.4%,·,·
Cc1ccc(C(=O)c2cnc3cc4c(cc3c2S(=O)(=O)c2ccccc2)OCCO4)cc1,-17.1%,100.0*,1.1%,-2.7%,-12.8%,67.8*
Cc1cc(C2=NNC(=NCCc3ccccc3)SC2)c(C)n1CC1CCCO1 (stereo unspecified),-15.3%,194.1*,-2.5%,-24.0%,-13.0%,46.5*
O=C(CNC(=O)c1ccc(Br)cc1)c1ccc(Br)cc1,10.9%,27.3,0.4%,2.9%,2.8%,0.6
Cc1ccccc1OCC(=O)OCC(=O)Nc1cc(S(=O)(=O)N2CCCCC2)ccc1Cl,·,·,·,-1.1%,0.7%,·
O=C1C=C[C@@H](O)[C@H]2[C@@H]3C(=O)N(Cc4ccc5c(c4)OCO5)C(=O)[C@@H]3CC[C@H]12,0.4%[12.9 µM],·,·,·,·,·
CCOc1ccccc1OCCCOc1ccc(C)cc1Br,-0.5%,70.1*,-3.1%,-2.2%,-0.3%,40.9*
O=C(Nc1ccccc1F)c1nc(S(=O)(=O)Cc2ccccc2F)ncc1Cl,·,·,·,8.3%,·,·
Nc1ccc(Nc2nc(-c3cccs3)cs2)cc1,-1.3%,7.8,-2.8%,-6.6%,0.7%,-1.4
COc1ccccc1CNC(=O)c1cc2cc(C)ccc2n1C,·,·,·,-7.8%,·,·
O=C(Nc1nnc(C2CC2)s1)C1Cc2ccccc2CN1S(=O)(=O)c1cccs1 (stereo unspecified),-1.4%,74.7*,0.4%,-1.0%,0.2%,17.2*
CCn1c2ccccc2c2cc([N+](=O)[O-])ccc21,-7.1%,-4.4,2.8%,-3.5%,72.3%,-2.8
O=C(Nc1ccccc1F)c1ccc([N+](=O)[O-])s1,-4.8%,83.3,0.2%,2.1%,?,38.4*
O=C1C2C3C=CC(CC3)C2C(=O)N1/N=C/c1c[nH]c2ccccc12 (stereo unspecified),-1.9%,124.9*,0.8%,0.6%,1.4%,51.9*
O=C(Nc1nc(N2C(=O)c3ccccc3C2=O)n(-c2ccccc2)n1)c1ccc(F)cc1,-10.5%,-13.0,0.8%,-0.3%,23.0%,10.4
COCCCNCCCCOc1ccc(OCc2ccccc2)cc1,?,97.4*,-0.9%,-3.7%,-1.7%,30.3*
Cc1csc(Nc2ccc(C(=O)O)cc2)n1,5.8%,11.4*,-22.0%,0.9%,-0.8%,14.7
Cn1c(=O)n(CCOc2ccccc2Cl)c2ccccc21,-6.3%,79.0*,1.4%,-9.2%,-18.2%,49.6*
O=c1ccccn1CCOc1ccccc1Cl,1.4%,44.7*,-3.0%,-7.3%,-19.9%,19.1*
CC1(C(=O)Nc2ccc3ccccc3c2)CC1(Br)Br (stereo unspecified),-11.1%,65.3*,0.8%,-15.4%,-16.8%,28.9*
Cc1c(Cl)cccc1NC(=O)c1ccc(NC(=O)N2CCSc3ncccc32)cc1,·,·,·,6.9%[15.4 µM],·,·
COC(=O)c1ccc(N2CCN(C)CC2)c(NC(=O)COc2ccccc2Cl)c1,·,-10.6,-6.0%,1.9%,0.6%,-0.2
CCOC(=O)C1CCN(C(=O)c2cc3c(=O)n4ccccc4nc3s2)CC1,·,35.1,-7.6%,0.8%,7.3%,22.6*
N#CCCn1c(SCC(=O)c2c[nH]c3ccccc23)nc2ccccc21,1.1%,-10.6,-2.4%,2.3%,11.3%,-3.5
SMILES,FBPA Giardia inh,Shiga inhibitor,LmPK inhibitor,Tb PYK inh,RE007 growth inh,Cycloheximide cs
S=c1[nH]nc(-c2cnccn2)n1-c1ccccc1,-28.9%,3.5,-1.3%,?,-8.5%,2.3
CCOC(=O)C1(Cc2cccc(Cl)c2)CCCN(C(=O)c2ccnn2C)C1 (stereo unspecified),·,40.6*,-2.6%,-8.8%,-11.2%,49.6*
CC(C)Sc1nnc(NC(=O)c2ccco2)s1,-21.7%,113.5*,1.0%,-18.1%,-24.1%,34.7*
Cc1ncc2c(n1)NC(=O)NC2,·,·,·,-5.0%,9.7%,·
COc1cc(/C=C2\C(=O)NC(=O)N(c3ccccc3)C2=O)cc(OC)c1O,9.98µM*,3.1,-5.3%,?,6.3%,-3.1
CCCC(=O)Nc1ccccc1NC(=O)c1ccc2c(c1)OCO2,2.2%,-7.4,1.5%,-1.6%,2.7%,-2.4
CCCn1c(-c2ccc(S(=O)(=O)N3CCOCC3)cc2)csc1=Nc1ccc(OCC)cc1,·,·,·,-0.5%,·,·
Cc1noc(C)c1NC(=O)Nc1ccc2c(c1)C(=O)N([C@@H](C)CO)C[C@@H](C)[C@@H](CN(C)Cc1ccc3c(c1)OCO3)O2,·,·,·,2.6%,3.6%,·
COCCN1CCN(C(=O)C2CCC(=O)N(Cc3ccccc3F)C2)CC1 (stereo unspecified),·,-2.9,0.4%,-2.0%,0.3%,-0.7
CN(C(=O)c1cccc(C#CC(C)(C)O)c1)C1CCCN(Cc2ccccc2F)C1 (stereo unspecified),19.8%,-2.2,-2.1%,-1.1%,-3.0%,-2.0
Cc1cc(C)nc(NC(=O)Nc2ccc(F)cc2F)n1,-2.3%,16.8,0.3%,1.6%,-0.3%,13.5*
COc1ccc(N(C(=O)CCl)C(C(=O)NC2CCCCC2)c2cccnc2)cc1 (stereo unspecified),1.4%,-8.4,-0.2%,-10.7%,-10.4%,2.0
Cc1cc(C(=O)Nc2cccc(O)c2)co1,-6.6%,73.7,-16.7%,-3.5%,13.5%,32.5*
COc1cc(OC)cc(C(=O)Nc2ccccc2-c2nc3ccccc3s2)c1,·,·,·,-1.0%,·,·
CCCCNC(=S)NNC(=O)c1csc(CC)c1,2.8%,34.4*,5.6%,-1.3%,-0.3%,9.4
O=C(NN1CCOCC1)c1cc(-c2ccc(Br)s2)nc2ccccc12,1.7%,17.6,-7.0%,0.5%,-3.8%,-0.3
CCOC(=O)c1ccc(NC(=O)Nn2cnnc2)cc1,4.1%,-0.7,1.3%,-3.5%,12.0%,9.3
COc1cc2c(cc1NC(=O)c1ccccc1F)CCCC2,-1.4%,92.6*,0.7%,-5.8%,0.3%,50.3*
Cc1ccc(-c2noc(C3CCCN(C(=O)c4ccc(F)cc4F)C3)n2)cc1 (stereo unspecified),-0.6%,16.6,1.2%,-1.7%,5.2%,15.1*
